HT1080-NT tox: kills 2HG-producing HT-1080-NT fibrosarcoma cells; HT-1080-NT fibrosarcoma viability, CellTiter-Glo ATP luminescence, 48 h; Potency, µM (doses to about 46.1 µM), usual class: cytotoxic; actives 1.6% (n = 360,000); AID 686970;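 also: NT is the 2HG producing partner of a matched IDH1 knockdown line; nearly all actives have a fitted effect of over 55% in size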
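Viability by CellTiter-Glo luminescence after 48 h compound exposure at 37C of HT-1080-NT cells (750/well, RPMI, 5% FBS). % activity scaled between DMSO wells and medium-only wells, then curve-fitted and categorized by curve class.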
DT40 TDP1 CPT: growth inhibition of DT40 Tdp1-/-;hTDP1 cells with camptothecin (screen for TDP1 inhibitors); chicken DT40 Tdp1-/-;hTDP1 cells + 20 nM CPT, ATP luminescence, 48 h; Potency, µM (doses to about 46.2 µM), hits mostly inhibitors; actives 12% (n = 420,000); also: nearly all actives have a fitted effect of over 55% in size
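Cell growth measured by CellTiter-Glo luminescence after a minimum 48 h, 37 C compound exposure with 20 nM CPT in Tdp1-knockout DT40 cells stably expressing hTDP1, seeded 400/well; qHTS titration format.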
HT1080 IDH1KD tx: HT-1080 IDH1 knockdown cell toxicity (counter line); HT-1080 IDH1 knockdown viability, ATP luminescence, 48 h; Potency, µM (titrated, usually from 46.1 µM), actives largely listed as cytotoxic; actives 2% (n = 360,000); AID 686971
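Cytotoxicity counter-line: IDH1KD HT-1080, 48 h, CellTiter-Glo. Curves classed by r2, magnitude and activity.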
DT40 TDP1 no CPT: qHTS for Inhibitors of human tyrosyl-DNA phosphodiesterase 1 (TDP1): qHTS in cells in absence of CPT | DT40 Tdp1-/- hTDP1 cells, no CPT, ATP luminescence, 48 h | actives 15% (n = 420,000) | Potency, µM (top dose mostly 46.2 µM), usual class: inhibitors; also: nearly all actives have a fitted effect of over 55% in size
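Chicken DT40 Tdp1-/- cells complemented with human TDP1, screened without camptothecin (DMSO vehicle only), 400 cells/well. Compounds pin-transferred, cells incubated at 37 °C for at least 48 hr. Growth read as ATP-dependent luminescence (CellTiter-Glo, 30 min at RT).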
IL-1B inflam inh: inhibitors of inflammasome signaling (IL-1 beta secretion); actives 4.7% (n = 360,000); activity change, % at 57.5 µM; THP-1 LPS/ATP IL-1B secretion, AlphaLISA, 16 h; active compounds read low; in the data active = activity change below about -50%; inconclusive = mostly about -30% to -49%
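Secreted IL-1B measured by AlphaLISA bead assay after 16 h compound exposure of THP-1 cells; compounds (final up to 57.5 uM) added 1 h before LPS (250 ng/mL) and ATP (1.25 mM) stimulation; lower signal means less secretion.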
A number is an active result; . = inactive; ? = inconclusive; / = not tested or not shown; [ ] = dose if it differs, or a comment. Shown are actives, neighbours in structure and some others; about 19% of the full set was active somewhere. Unless noted, calls follow the shape of the dose curve; as a rule, active = well fitted curve in the direction sought with a large enough effect; inconclusive = small, poorly fitted or top-dose-only effect, or another doubt; inactive = no such curve, though single readings can be large; an effect the other way counts as inactive or inconclusive.

SMILES | HT1080-NT tox | DT40 TDP1 CPT | HT1080 IDH1KD tx | DT40 TDP1 no CPT | IL-1B inflam inh
CC(C)C[C@@H](CN(N=O)[C@@H](Cc1ccccc1)CN(C)N=O)N(CCc1ccccc1)N=O | . | ? | . | ? | .
COc1cc(C2c3cc4c(cc3C(OC(C)=O)[C@H]3COC(=O)C23)OCO4)cc(OC)c1OC (some centres undefined) | / | 1µM | / | 0.033µM | /
CN(C)C(=O)CCSC(SCCC(=O)O)c1cccc(/C=C/c2ccc3ccc(Cl)cc3n2)c1 (centres undefined) | / | ? | / | 17µM | /
CN1C2CCC1CC(C(=O)OC(CO)c1ccccc1)C2 (centres undefined) | / | .[9.04 µM] | / | .[9.04 µM] | /
c1ccc(C2OCCN3CCCCC23)cc1 (centres undefined) | ? | . | . | . | .
Cc1cccc2sc(NC(=O)c3cccn(Cc4ccccc4)c3=O)nc12 | / | ? | / | 13µM | /
CNNC | / | . | / | . | /
Cc1cc(C=C2C(=O)N(C)C(=S)N(C)C2=O)c(C)n1-c1cccnc1 | . | ? | . | ? | -68
N#Cc1ccccc1NC(=O)c1cccn(Cc2ccccc2)c1=O | / | 18µM | / | 15µM | /
CCOC(=O)c1cccc(NC(=O)c2c(O)[nH]c(=O)[nH]c2=O)c1 | . | . | . | . | .
CCC(CO)(C(=O)OC1C[N+]2(C)CCC1CC2)c1ccccc1 (centres undefined) | . | . | . | . | .
CN1CC[C@]23c4c5ccc(O)c4O[C@H]2[C@@H](O)CC[C@H]3[C@H]1C5 | / | . | / | . | /
C#CCOCCOCCOCCNc1nc(N2CCN(C(=O)CCCCCCCCCCNC(=O)[C@H]([C@@H](C)CC)n3cc(CCCCN=C(N)N)nn3)CC2)nc(N2CCN(C(=O)CCCCCCCCCCNC(=O)[C@H](CO)n3cc(CCCCCN)nn3)CC2)n1 | ? | 15µM | ? | 21µM | -73
CN1CCc2cc3c(c4c2C1Cc1ccccc1-4)OCO3 (centres undefined) | . | . | . | . | -54
CC1=CC(=C2C(=O)NC(=O)NC2=O)C=C(C(F)(F)F)N1C(C)C | . | . | . | . | .
CCN(CC)C(=O)c1ccc2c(c1)C1C(Cl)C(Sc3ccccc3[N+](=O)[O-])CC1C(C(=O)O)N2 (centres undefined) | . | ? | . | 21µM | ?
CCCCn1c(=O)c(C(=O)Nc2ccccn2)c(O)c2ccccc21 | . | 3.3µM | . | 4.1µM | .
COC(=O)C1=C(c2ccc(S(C)(=O)=O)cc2)C[C@@H]2CC[C@H]1N2C(=O)NCCCOC(C)C | . | . | . | . | .
CCOc1ccc(C(=O)OC2CC3CCC(C2)N3C)cc1 (centres undefined) | . | . | . | ? | .
COc1ccc(OC(=O)N(C)C[C@@H]2OCc3ccccc3-c3c(n(C)c4ccccc34)C(=O)N([C@H](C)CO)C[C@@H]2C)cc1 | . | . | . | 23µM | .
O=C(Nc1ccc2c(c1)OCCO2)c1cccn(Cc2cccc([N+](=O)[O-])c2)c1=O | / | ? | / | 13µM | /
COc1cc(C2c3cc4c(c(O)c3CC3COC(=O)C32)OCO4)cc(OC)c1O (centres undefined) | / | 0.071µM | / | ? | /
CCS(=O)(=O)C(C)(C)S(=O)(=O)CC | / | . | / | . | /
CC(C)n1c(N2CCN(S(=O)(=O)c3cccc([N+](=O)[O-])c3)CC2)nc2ccccc21 | . | ? | . | 12µM | -72
CCOC(=O)[C@]12Cc3cc(OC)ccc3[C@H]1N(Cc1ccccc1)C(=O)c1cc(OC)ccc12 | . | ? | . | 16µM | .
SMILES | HT1080-NT tox | DT40 TDP1 CPT | HT1080 IDH1KD tx | DT40 TDP1 no CPT | IL-1B inflam inh
CN(C[C@H](Cc1ccccc1)N(C[C@H](c1ccccc1)N(CCc1ccccc1)N=O)N=O)N=O | . | ? | . | 16µM | .
C[C@@H]1CC[C@@]2(NC1)O[C@H]1C[C@H]3[C@@H]4CC=C5C[C@@H](O)CC[C@]5(C)[C@H]4CC[C@]3(C)[C@H]1[C@@H]2C | . | . | . | . | .
C[C@@H](Cc1ccccc1)NCCC(c1ccccc1)c1ccccc1 | / | ? | / | 6.4µM | /
Cc1ccccc1-c1ccc2c(c1)C1c3c(-c4ccccc4)nnn3-c3ccccc3C(=O)N1CC2 (centres undefined) | . | 21µM | . | 29µM | .
O=C(COc1ccc(Br)cc1)N1CCN(Cc2ccc3c(c2)OCO3)CC1 | . | ? | . | . | -60
Cc1ccc2c(c1Cl)NC(C(=O)O)C1CC(Sc3ccccc3[N+](=O)[O-])C(Cl)C21 (centres undefined) | . | . | . | . | .
COc1ccc2c3c1O[C@H]1[C@@H](O)C=C[C@H]4[C@@H](C2)N(C)CC[C@@]341 | / | . | / | . | /
O=C1NC(=S)SC1=Cc1ccc(N(CCCl)CCCl)cc1 | . | 13µM | . | 16µM | .
CCN(CCNc1ccc([N+](=O)[O-])c2cccnc12)S(=O)(=O)c1ccccc1 | . | . | . | . | .
Cc1c(NS(=O)(=O)c2ccccc2)ccc([N+](=O)[O-])c1Cl | 2.9µM | ? | ? | 16µM | .
CS(=O)(=O)c1ccc([C@@H](O)[C@@H](CF)NC(=O)C(Cl)Cl)cc1 | . | 4.1µM | . | 2.9µM | .
O=C(Cc1ccc(Cl)c(Cl)c1)Nc1cccnc1 | . | . | . | ? | .
COc1ccc(OC)c(CN2CCN(C(=O)Cc3ccccc3)CC2)c1 | . | . | . | . | .
N#Cc1ccc(N2CCNCC2)c(F)c1 | . | . | . | . | .
Cc1ccccc1S(=O)(=O)N(C)C[C@@H]1OCc2ccccc2-c2c(n(C)c3ccccc23)C(=O)N([C@H](C)CO)C[C@@H]1C | . | 16µM | . | 21µM | .
Cc1ccc(OCC(=O)N2CCN(CCc3ccncc3)CC2)cc1 | / | . | / | . | /
Cc1ccccc1O | . | . | . | . | .
CCCCCn1c(=O)c(C(=O)Nc2ccccn2)c(O)c2ccccc21 | . | 3.7µM | . | 4.6µM | .
CCOC(=O)C1CCN(/C=C2/C(=O)NC(=S)N(c3cccc(OC)c3)C2=O)CC1 | . | . | . | . | .
COc1ccc(-c2cc3nc(C)c(CCC(=O)N4CCN(c5cc(C)ccc5C)CC4)c(C)n3n2)c(OC)c1 | / | 8.2µM | / | 9.2µM | /
CC(C)CCN(N=O)[C@@H](Cc1ccccc1)CN(N=O)[C@@H](Cc1ccccc1)CN(C)N=O | . | ? | . | ? | ?
NC(Cc1ccc(O)cc1)C(=O)NN=Cc1ccc(N(CCCl)CCCl)cc1 (centres undefined) | ? | 8.2µM | . | 13µM | .
CNC1[C@@H](O)C(OC2C(N)C[C@H](N)[C@@H](O[C@@H]3OC(C(C)O)C(O)C(O)C3N)C2O)OC[C@]1(C)O (some centres undefined) | / | ? | / | . | /
NC(=O)c1ccc(NC(=O)c2cccn(Cc3ccccc3)c2=O)cc1 | / | . | / | ? | /
O=C1N(c2ccc(Cl)cc2)C(c2cccnc2)N2CCCN12 (centres undefined) | . | . | . | ? | .
C=CCc1cc(OC)c2c(c1)OCO2 | . | . | . | . | .
N#CC1=C(N)Oc2c(c(=O)oc3ccccc23)C1c1ccc([N+](=O)[O-])o1 (centres undefined) | . | . | . | ? | .
